# Screening data deposited in PubChem by several laboratories.
# H9c2 protect: modulators protecting cardiomyocytes from myocardial damage; H9c2 cardiomyocytes, H2O2 injury protection, ATPLite, 2 h; protection from H2O2 cell death, % at 20 µM; 360,000 compounds, 0.63% hits; AID 588492;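 active = compounds giving at least 50% protection of heart cells from peroxide-induced death in the single-dose screen, raw or plate-pattern-corrected value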;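 note: 0% = DMSO wells with peroxide and 100% = DMSO wells without peroxide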
# HDAC3 inh: blocks human histone deacetylase 3; O15379; recombinant HDAC3, fluorogenic peptide/trypsin coupled, fluorescence; inhibition, % at 8.3 µM; 320,000 compounds, 0.15% hits; in the data active = inhibition above about 26%, passing the limit was not always enough
# Target sequence (O15379 whole entry, looked up): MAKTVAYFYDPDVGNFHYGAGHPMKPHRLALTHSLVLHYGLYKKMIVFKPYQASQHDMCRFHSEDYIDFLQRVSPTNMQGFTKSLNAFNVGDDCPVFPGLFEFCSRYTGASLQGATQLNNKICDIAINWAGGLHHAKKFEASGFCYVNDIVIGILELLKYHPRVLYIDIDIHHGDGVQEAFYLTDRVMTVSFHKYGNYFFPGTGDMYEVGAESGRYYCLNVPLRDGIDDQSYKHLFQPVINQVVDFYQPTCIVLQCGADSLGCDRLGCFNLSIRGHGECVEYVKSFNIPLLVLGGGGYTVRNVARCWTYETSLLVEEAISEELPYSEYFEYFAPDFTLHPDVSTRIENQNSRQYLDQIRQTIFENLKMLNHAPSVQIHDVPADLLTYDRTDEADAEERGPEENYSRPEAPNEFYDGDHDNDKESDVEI
# GRK2 inh: blocks RNA aptamer binding to human GRK2 | bead flow cytometry, FAM-aptamer displacement from GRK2 | inhibition of aptamer binding, % at 10 µM | 330,000 compounds, 0.59% hits | AID 488847;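 active = inhibition of aptamer binding above 40%, roughly 3 SD of noise, on plates passing a quality check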;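 note: median bead fluorescence of bound FAM aptamer so fluorescent compounds give negative values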
# Neddylation inh: cullin neddylation inhibition; P61081+Q13564; TR-FRET cullin neddylation, biochemical; inhibition, % at 25 µM; 360,000 compounds, 0.58% hits; in the data active = inhibition above about 36%
# GRK2 CP1: confirmation of human GRK2 inhibitors displacing RNA aptamer; shares compounds with GRK2 inh; bead-bound GRK2, FAM-aptamer displacement, flow cytometry; aptamer displacement, % at 10 µM; 2,000 compounds, 4% hits; AID 504451;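 active = aptamer displacement above 40%, near three times the noise of non-fluorescent compounds, on plates passing quality checks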;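 note: negative values mostly reflect intrinsic compound fluorescence rather than true enhancement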
# Aptamer quench: counter-screen for GRK2 aptamer inhibitors: fluorescent aptamer quenchers | shares compounds with GRK2 inh | Fluorescent RNA aptamer beads, quenching, flow cytometry; stronger effect = higher value | fluorescence change (kMESF span), kMESF (test concentration not listed) | 110 tested, under 10 active | AID 504521;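 active = compounds whose bead fluorescence drops by more than 37 kMESF across the dose range, marking them as dye quenchers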
# Aptamer quench SP: quenches fluorescent RNA aptamer, GRK2 hit artifact. shares compounds with GRK2 inh. Carboxyfluorescein RNA aptamer on beads, flow cytometry quenching; stronger effect = lower value. fluorescence response (% of DMSO), % at 10 µM. 2,000 tested, under 10 active. AID 504580;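 active = compounds that quench the bead-bound fluorescent RNA probe, cutting fluorescence to under half of the solvent control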;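 note: counterscreen run without GRK2 so only probe quenching by compound is measured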
# GRK2 CP2: human GRK2 inhibition confirmation, cherry pick 2 | shares compounds with GRK2 inh | bead-bound GRK2, FAM-aptamer displacement, flow cytometry | inhibition of aptamer binding, % at 10 µM | 360 tested, under 10 active;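 active = inhibition of aptamer binding above 40%, about triple the noise seen with nonglowing compounds, on plates passing quality control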;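 note: negative values mostly come from compounds that fluoresce themselves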
# FAM quench SP: quenches fluorescent RNA aptamer, GRK2 hit artifact; shares compounds with GRK2 inh; fluorescence response vs DMSO, % at 10 µM; AID 588494; carboxyfluorescein RNA aptamer beads, flow cytometry quenching; stronger effect = lower value; 360 tested, under 10 active;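 active = response vs DMSO under 50%, meaning signal dropped by over half, treated as fluorescence quencher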;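 note: labelled aptamer on streptavidin beads without GRK2 as a quench counter-screen; 100% = bead fluorescence of DMSO wells and lower means quenching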
# FAM quench PS1: quenches fluorescent RNA aptamer, GRK2 hit artifact; shares compounds with GRK2 inh; Bead-bound FAM RNA aptamer fluorescence quenching, flow cytometry; stronger effect = lower value; fluorescence ratio to DMSO, % at 11.1 µM; 35 tested, under 10 active; AID 588496;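 active = compounds that dim the fluorescent label, raw bead signal shifting by over 33 units between lowest and highest dose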
# Active calls of the source: *; x = no result given; ! = not confirmed by another sample. Hits are enriched below; roughly 1.8% of the tested compounds scored in any of these assays.
SMILES,H9c2 protect,HDAC3 inh,GRK2 inh,Neddylation inh,GRK2 CP1,Aptamer quench SP,others
NC(=S)N1N=C(c2ccccc2)CC1=O,1,x,x,1,x,x,
CCCOc1ccc(N2CC(C(=O)Nc3ccccc3C(=O)NC)CC2=O)cc1 (stereo not drawn),-2,-4,47*,1,0,98,
O=C(O)c1cc(-c2ccco2)nc2ccc(Br)cc12,9,-6,55*!,-114,8,94,
CC(=O)Nc1ccc2nc3c(=O)n(C)c(=O)n(C)c3nc2c1,12,7,42*,80*,20,78,
Cn1cc(C(=O)c2ccc(Cl)cc2Cl)cc1C(=O)N/N=C(\N)COc1ccccc1,25,9,58*,-1,0,101,
Cc1ccccc1CNC(=O)Nc1ccc(Cl)cc1,-7,1,0,1,x,x,
COc1ccc(C(=O)N/N=C(\C)c2ccc3c(c2)C2C=CCC2C(c2ccccc2)N3)cc1 (stereo not drawn),19,-6,0,5,x,x,
Cn1c(C(=O)N[C@@H](C(=O)O)c2ccccc2)cc2cc(F)ccc21,-1,-9,64*,7,2,99,
Cc1ccc(CCNC(=O)CCS(=O)(=O)c2ccc(Br)cc2)cc1,10,-1,3,5,0,100,Aptamer quench=9.3;FAM quench PS1=102
COc1ccc(-c2nn(-c3ccccc3C)cc2CNCc2cccnc2)cc1F,10,0,0,8,x,x,
COc1ccc(CN(C)C(C)C(=O)Nc2ccc(S(=O)(=O)N3CCCCC3)cc2)cc1F (stereo not drawn),-9,4,72*,4,-1,99,
CCOc1ccccc1/C=N/NC(=O)Cc1csc(Nc2cccc(C(F)(F)F)c2)n1,-29,20,3,5,x,x,
CN(C)C(=O)CSc1nnc(Cc2ccc([N+](=O)[O-])cc2)o1,2,1,1,-29,x,x,
Cc1noc(C)c1S(=O)(=O)N(CC(=O)NCCc1ccccc1)c1ccc(C(C)C)cc1,-4,1,5,5,x,x,
Cc1nc2ccccc2c(=O)n1/N=C/c1ccncc1,0,1,83*,3,-3,102,
NC(=O)[C@@H]1CCCN1C(=O)c1ccc2nc(Cc3ccccc3F)oc2c1,5,6,0,-3,x,x,
CCCCOCCCNc1ncnc2c1[nH]c1ccccc12,-21,2,53*,39,-8,99,
O=c1[nH]c(Cc2ccc(Cl)cc2)nc2ccccc12,16,-3,4,5,x,x,
FC(F)(F)c1cc(Cl)c2nnc(-c3ccccn3)n2c1,-1,-6,0,-8,x,x,
Cn1c2ccccc2c(=O)c2ccc(C#Cc3ccccn3)cc21,x,-16,0,x,x,x,
Cc1ccc(Nc2c([N+](=O)[O-])cc(C(=O)N3CC(=O)Nc4ccccc43)cc2[N+](=O)[O-])c(C)c1,-6,3,100*,-36,2,99,
CCN(CC)S(=O)(=O)c1ccc(N/N=C/c2cc(OC)c(OC)cc2OC)nc1,3,-2,0,x,x,x,
COCCn1nnnc1C(c1cccc(OC)c1OC)N1CCN(C(=O)c2ccco2)CC1 (stereo not drawn),0,5,100*,2,1,102,
O=C(O)c1ccccc1-c1nnc2c(Cl)cc(C(F)(F)F)cn12,0,4,7,-1,2,101,
CC(=O)N1CCN(Cc2nc3cc(Cl)ccc3c(=O)[nH]2)CC1,17,4,87*,10,42*,100,Aptamer quench=9.8;GRK2 CP2=-3;FAM quench SP=96;FAM quench PS1=102
